# Only some compounds are listed: those with a hit (about 2.4% of all), similar ones and a draw of the others.
# D2 ag-1 – D2 dopamine receptor (human) agonism | activation, % at 2 µM | AID 485358 | 0.53% of 340,000 active | P14416 | HEK293 T-REx D2 cells, calcium flux agonist mode;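 active = activation over 3 SD above normal in the single-dose calcium agonist read, cut at about 30% in these data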; note: 0% is about no effect
# Target sequence (P14416 whole entry, looked up): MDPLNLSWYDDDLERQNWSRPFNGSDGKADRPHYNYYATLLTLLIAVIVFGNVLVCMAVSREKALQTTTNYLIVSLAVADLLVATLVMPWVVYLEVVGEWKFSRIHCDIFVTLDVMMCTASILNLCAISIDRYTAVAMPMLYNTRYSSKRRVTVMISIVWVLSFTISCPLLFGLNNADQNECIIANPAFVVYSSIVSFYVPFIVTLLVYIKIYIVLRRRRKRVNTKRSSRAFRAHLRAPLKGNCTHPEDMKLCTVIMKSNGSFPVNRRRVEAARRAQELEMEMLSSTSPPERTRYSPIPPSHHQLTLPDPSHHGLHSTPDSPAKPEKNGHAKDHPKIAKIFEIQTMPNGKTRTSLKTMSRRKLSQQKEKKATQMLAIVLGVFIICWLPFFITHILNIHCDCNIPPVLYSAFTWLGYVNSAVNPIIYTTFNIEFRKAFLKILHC
#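 Agonism scored from kinetic calcium signal (1 read/sec, 180 s) following compound pin transfer, after a 10 s baseline. Cells: HEK293 Trex line expressing inducible D2 receptor coupled to calcium, dye-loaded after overnight culture at 30 C.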
# D2 antagonist – antagonists of human D2 dopamine receptor; HEK293 TREx D2 cells, calcium flux, dopamine EC80; inhibition, % at 10 µM; 2% of 340,000 active; AID 485344; in the data active = inhibition above about 30%; inactive = below that, where a call was filed; note: 0% is about no effect
#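 Dopamine at EC80 is the agonist stimulus; test compounds precede it by 180 s. Calcium flux read kinetically in a force-coupled, inducible HEK293 T-REx D2 cell line.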
# D2 PAM-1 – positive allosteric modulators of human D2 dopamine receptor | AID 624464 | P14416 | 0.23% of 360,000 active | DiscoveRx D2 beta-arrestin cells, luminescence, 90 min; 100% = 57 uM dopamine signal | potentiation, % (concentration not given with the values); in the data active = potentiation above about 50%
#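 PathHunter beta-arrestin assay in DiscoveRx D2 cells. Compounds were added with an EC20 of dopamine (50 nM final) for 90 min at 37 deg C. Luminescence was read 1 h after detection reagent, with 57 uM dopamine as the EC100 control.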
# D2 PAM-2 – positively modulates the human D2 dopamine receptor allosterically; P14416; HEK293 T-REx D2, calcium flux, EC20 dopamine potentiation; potentiation, % at 10 µM; 0.34% of 340,000 active; AID 485347;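 active = potentiation over 3 SD above the plate norm, cut at about 30% in these data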; note: 0% is about no effect
#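 Tetracycline-induced Hek293 Trex D2 cells, force-coupled to calcium, loaded with no-wash calcium dye. Compound added with 180 s kinetic read for agonism, then EC20 dopamine and a further 180 s read for potentiation.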
# D2 ag-2 – activates the human D2 dopamine receptor; P14416; DiscoveRx PathHunter D2 beta-arrestin, luminescence, 90 min; 100% = 57 uM dopamine signal; 0.084% of 360,000 active; activation, % (test concentration not listed); AID 624465; in the data active = activation above about 40%
#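 Agonist mode: compounds alone added to overnight-plated D2 PathHunter cells for 90 min at 37 C, with 57 uM final dopamine (EC100) defining full response. Beta-arrestin recruitment detected by chemiluminescent reagent, read after 1 h at ambient temperature.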
# Active calls of the source: *; ? = inconclusive; / = not tested or not shown.
SMILES,D2 ag-1,D2 antagonist,D2 PAM-1,D2 PAM-2,D2 ag-2
O=C(O)CNC(=O)c1ccccc1NC(=O)c1ccco1,0.2,-2.8,-13.8,5.4,0.8
CCOc1ccc2oc(=O)cc(CN3CCN(Cc4ccc(F)cc4)CC3)c2c1,-0.8,/,/,-26.7,/
COc1ccc(CCNC(=O)c2n[nH]c3ccccc23)cc1,4.3,41.8*,1.3,-10.2,1.9
CCCNC(=O)c1ccc(OC)cc1OC,0.3,4.6,-4.7,1.6,-5.4
Cc1c(C(=O)OC2CCCCC2)sc2nc[nH]c(=O)c12,0.3,-1.4,-7.1,30.9*,-1.4
COc1ccc(Cn2c(=O)[nH]c3cc(C(=O)NC4CCN(Cc5ccccc5)CC4)ccc32)cc1,-0.3,75.5*,-23.5,-24.1,2.4
CC(C)C(=O)N(c1cc2sc(=O)oc2c2ccccc12)S(=O)(=O)c1cccs1,1.0,-12.1,75.3*,-6.8,?
Cc1ccc(Cl)c(OCCCN(C)Cc2ccccc2)c1,-0.3,63.5*,-24.0,-21.8,-3.6
CC(C)N(Cc1nc(-c2ccccc2)no1)C(=O)c1ccc2c(c1)OCO2,-2.6,31.4*,-7.9,3.7,1.2
N#C/C(=C/c1ccc(N2CCOCC2)o1)C(=O)NC1CCCCC1,17.7,5.0,-17.1,4.7,-19.2
CN1CCN(c2ccc(Cl)cc2NC(=O)C2COc3ccccc3O2)CC1 (stereo not drawn),0.2,1.8,-14.3,5.7,-0.3
CCSC1=NSC2=NC(=O)/C(=C\c3coc4ccccc4c3=O)C(=N)N12,99.6*,11.6,?,-7.2,-1.0
COc1ccc(OC)c(N2CC(O)(c3cccs3)[N+]3=C2SCCC3)c1 (stereo not drawn),3.8,40.0*,-48.1,-25.0,-4.1
CC(=O)NC(c1cccc(F)c1)c1nc(-c2ccoc2)cs1 (stereo not drawn),/,/,-14.4,/,-3.4
Cc1ccc(S(=O)(=O)NCC(=O)Nc2cccc([N+](=O)[O-])c2)cc1,-0.5,-12.2,-8.6,5.0,0.6
COc1ccccc1N1CCN(C(=O)c2ccoc2C)CC1,1.2,35.0*,-5.4,-6.5,-0.3
O=C(NCCC(=O)N1CCC2(CC1)NCCc1[nH]cnc12)c1ccc(Br)cc1,0.6,32.0*,-5.4,-0.4,-0.7
CCOc1ccccc1N1C(=O)CC(N(O)c2ccccc2)C1=O (stereo not drawn),0.8,-12.8,4.4,27.0,?
Cc1cc(C)c2sc(NC(=O)c3ccc(S(=O)(=O)N4CCOCC4)cc3)nc2c1,0.7,/,/,11.9,/
Cc1cccc(NC(=O)Cn2c(=O)n(CCc3ccccc3)c(=O)c3sc4ccccc4c32)c1,-1.0,/,/,9.8,/
CCSc1nc2ccccc2n1CC(=O)OC,0.0,-5.8,-5.6,-0.1,-3.6
CN(C)C(CNC(=S)Nc1cccc(Cl)c1)c1ccccc1 (stereo not drawn),0.4,55.0*,-18.2,/,-6.4
O=C(c1cccc(F)c1F)N1CCCc2ccccc21,1.1,-12.0,-11.2,1.7,0.4
O=C(OCc1nc2ccccc2s1)c1ccc(Br)s1,0.6,31.9*,2.0,3.0,-1.8
Cc1ccc(NC(c2nnc(-c3ccccc3)o2)c2ccccc2F)c(Cl)c1 (stereo not drawn),0.8,/,/,-1.3,/
SMILES,D2 ag-1,D2 antagonist,D2 PAM-1,D2 PAM-2,D2 ag-2
Cc1ccc(S(=O)(=O)NC(=O)Nc2cccc([N+](=O)[O-])c2)cc1,0.2,68.1*,-8.1,1.5,0.8
CCOC(=O)CSc1nnc(-c2cccs2)n1-c1ccccc1,-1.0,-6.9,7.5,32.1*,-3.0
CCC1CCCN1Cn1cnc2c([nH]c3ccccc32)c1=O (stereo not drawn),-1.0,-7.8,-11.9,0.8,-1.5
C/C(=N\NC(=S)NCC(C)(C)C)c1cc(F)cc(F)c1O,1.8,36.7*,-14.9,-16.8,2.9
COCCNC(=O)c1c[nH]c2ccc(S(=O)(=O)N3CCOCC3)cc2c1=O,0.8,46.1*,-4.3,-7.9,-2.5
CN(c1ccccc1)S(=O)(=O)c1cccc(C(=O)NCc2ccccc2CN2CCCC2)c1,0.2,39.3*,-32.6,-30.7,-1.6
Cc1oc2ccc(OS(C)(=O)=O)cc2c1C(=O)OC(C)C,0.2,-18.1,-2.1,/,0.0
CC1CCN(C(=O)COC(=O)c2cccc(S(=O)(=O)N(C)c3ccccc3)c2)CC1,5.0,43.3*,5.1,1.4,1.9
CCCCN(CC)CCCNC(=O)Nc1sc2nc3n(c(=O)c2c1C)CCC(C)CC3 (stereo not drawn),-0.5,/,/,2.9,/
Cc1ccc(C(=O)N2CCCCC2CCN2CCCCC2)cc1 (stereo not drawn),-0.4,/,/,2.0,/
CCC(=O)N/N=C/c1ccc(-c2ccc([N+](=O)[O-])cc2)o1,0.3,13.8,-0.7,3.9,7.4
COc1ccc(N=Nc2nc3cc(Br)c(Br)cc3n2C)c(OC)c1,32.5*,-0.3,-11.1,-2.1,-0.8
CN(C(=O)c1ccc(C#N)cc1)c1nnc(-c2ccccn2)s1,-0.8,24.8,-20.5,11.8,-3.8
Cc1cc(NC(=O)CS(=O)(=O)c2ccc(F)cc2)no1,-0.6,-10.4,-19.2,6.7,-3.4
Cc1ccc(C)c(SCC(=O)Nc2cc(S(=O)(=O)N3CCOCC3)ccc2C)c1,0.5,53.1*,-2.3,-5.3,-4.7
NC(=O)c1nn(CC(=O)Nc2cccc(S(=O)(=O)N3CCCCCC3)c2)c(=O)c2ccccc12,0.5,-8.9,-4.3,20.7,8.9
N#Cc1ccccc1NC(=O)C(=O)NCC(c1cccnc1)N1CCc2ccccc21 (stereo not drawn),0.4,/,/,-2.8,/
Cc1ccc(NC(=O)C2CCCN2S(=O)(=O)c2ccc3c(c2)CCCC(=O)N3)cc1C (stereo not drawn),0.2,/,/,-2.3,/
O=C(COc1ccccc1Cl)Nc1cnn(Cc2ccccc2)c1,-0.6,-14.1,-13.0,-2.6,0.7
COCCCNCCCOc1ccc(C)cc1Br,0.6,38.4*,-31.3,-35.9,-5.2
O=C(NCc1n[nH]c(=S)n1-c1cccc(Cl)c1)c1ccc(S(=O)(=O)N2CCCCC2)cc1,-1.9,-11.8,-16.4,32.7*,-9.3
COc1cc(COCC(O)CN2CCN(Cc3ccccc3)CC2)cc(OC)c1OC (stereo not drawn),-0.4,6.1,-9.0,-20.5,-0.7
Nc1cc(=O)[nH]c(SCC(=O)Nc2ccc(Cl)c(Cl)c2)n1,0.5,-8.2,-9.3,-6.4,-1.4
Fc1ccccc1OCCCN1CCOCC1,0.5,31.1*,-9.6,2.2,-2.2
Cc1nc2cc(NC(=O)c3cccc(S(C)(=O)=O)c3)ccc2o1,0.4,33.4*,-5.9,-16.9,-0.6
O=C(CSc1ncc(-c2ccccc2)n1C1CCCC1)N1CCc2ccccc21,-0.2,30.7*,-22.4,-31.4,-2.5
CCCCN(C)Cc1c(O)ccc2c(-c3ccccc3)cc(=O)oc12,0.0,64.1*,-42.8,/,-0.8

# Bioassay records as filed in PubChem.
